Screening results: PubChem, National Center for Advancing Translational Sciences (NCATS)
aSyn yeast inh: qHTS of alpha-syn Inhibitors. Yeast expressing alpha-synuclein, growth rescue, BacTiter-Glo, 24 h. Potency, µM (series often up to 46.1 µM), without a hit: at the highest dose growth rescue (activation), usual class: activators. 0.14% of 370,000 active; note: potency is the fitted concentration of half-maximal effect; % of control where 0% means no effect; nearly all actives have a fitted effect of over 65% in size
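Readout is rescue of growth in alpha-synuclein-expressing yeast, so inhibitors of toxicity appear as activators. Growth after 24 hr at 30 deg C in galactose medium is quantified by luminescence.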
Abeta rescue: qHTS for compounds that reverse cellular toxicity of Amyloid beta (A-beta) peptide in yeast: Primary Screen. 0.063% of 410,000 active. Potency, µM (highest dose often 46.1 µM), usual class: activators. yeast expressing A-beta42, growth rescue, OD600, 48 h; response scale: 0% DMSO, 100% iron-clioquinol control. AID 1347071, 2019; note: potency is the fitted concentration of half-maximal effect; nearly all actives have a fitted effect of over 55% in size
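Growth rescue measured by 600 nm absorbance after 48 h yeast culture at 30 C with compound. Values normalized between DMSO and an equimolar ferric chloride plus clioquinol control.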
TDP-43 yeast inh: qHTS of TDP-43 Inhibitors | TDP-43 expressing yeast growth rescue, BacTiter-Glo, 24 h | Potency, µM (titrated, usually from 46.1 µM), without a hit: at the top dose growth rescue (activation), most hits filed as activators | 1.8% of 410,000 active; note: potency is the fitted concentration of half-maximal effect; % of control where 0% means no effect; nearly all actives have a fitted effect of over 50% in size
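Galactose-induced TDP-43 yeast, OD600=0.02, compound pinned; 24 hr, 30 deg C; BacTiter-Glo luminescence for growth. Inhibitors of TDP-43 toxicity read as activators.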
LDHA inh: qHTS assay for inhibitors of human lactate dehydrogenase | 0.15% of 480,000 active | activity change, % (values are at about 110 or 230 µM) | L-lactate dehydrogenase A chain (Homo sapiens), P00338 | AID 1347041, 2019 | purified LDHA, NADH/diaphorase-resazurin fluorescence; stronger effect = lower value; in the data active = activity change below about -30%; inconclusive = mostly about -25% to -30%;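 note: plate controls were DMSO wells for no effect and wells without enzyme for full effect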
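Human LDH5 (2 nM) was incubated with 0.06 mM NADH and 0.2 mM pyruvate for 5 min at room temperature in Tris pH 7.4. Remaining NADH was coupled through diaphorase/resazurin, and resorufin fluorescence was read at 0 and 20 min.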
IDH1 R132H inh: qHTS for Inhibitors of mutant isocitrate dehydrogenase 1 (IDH1): qHTS; Potency, µM (top dose mostly 76.6 µM), for inactives: at the highest dose activity change, negative = inhibition, most hits filed as inhibitors; 0.093% of 390,000 active; Isocitrate dehydrogenase [NADP] cytoplasmic (Homo sapiens), O75874; IDH1-R132H enzyme, NADPH consumption, diaphorase/resazurin fluorescence; note: potency is the fitted concentration of half-maximal effect; % is set by controls: 0 for no effect and ±100 for the full control effect; nearly all actives have a fitted effect of over 65% in size
Target sequence (O75874 whole entry R132H, stated change not applied): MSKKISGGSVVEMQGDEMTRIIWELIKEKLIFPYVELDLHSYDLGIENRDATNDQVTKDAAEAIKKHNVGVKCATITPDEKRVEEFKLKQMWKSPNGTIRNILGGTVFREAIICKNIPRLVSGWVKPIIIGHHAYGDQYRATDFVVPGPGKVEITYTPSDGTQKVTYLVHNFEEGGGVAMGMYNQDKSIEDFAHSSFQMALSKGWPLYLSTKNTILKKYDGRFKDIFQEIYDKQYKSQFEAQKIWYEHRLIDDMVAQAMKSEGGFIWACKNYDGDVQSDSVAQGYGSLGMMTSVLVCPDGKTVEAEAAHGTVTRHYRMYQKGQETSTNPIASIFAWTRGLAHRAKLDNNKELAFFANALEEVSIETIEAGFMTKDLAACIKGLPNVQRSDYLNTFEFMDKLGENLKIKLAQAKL
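IDH1-R132H (0.5 ug/mL) preincubated 30 min with compound, then NADPH (0.016 mM) and alpha-KG (2 mM) added; 80 min at RT, pH 7.5. Remaining NADPH coupled via diaphorase/resazurin to fluorescence (540/590 nm); concentration-response curves normalized to no-enzyme control.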
FUS suppressor: qHTS for Suppressors of FUS Proteinopathy: Primary screen using FUS-linked yeast assay | S. cerevisiae FUS-expressing, growth rescue, OD600, 24 h | Potency, µM (top dose mostly 76.6 µM), usual class: activators | 0.24% of 390,000 active;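 note: potency is the fitted concentration of half-maximal effect; plate controls were DMSO vehicle for no effect and reference control for full effect; nearly all actives have a fitted effect of over 55% in size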
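Restored growth of FUS-toxic S. cerevisiae, read as 600 nm absorbance after 24 h at 30C in galactose medium (starting OD 0.005). Controls CP55940 and DMSO.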
* hit, by the source's call; i = inactive; u = inconclusive; x = no result given; ! = not active in a repeat; [ ] = dose if it differs, or a comment. Sampled rows, rich in hits. Any-hit rate of the full collection: about 2%. Unless noted, calls come from the whole dose curve; as a rule, active = well fitted curve in the direction sought with a large enough effect; inconclusive = small, poorly fitted or top-dose-only effect, or another doubt; inactive = no such curve, though single readings can be large; an effect the other way counts as inactive or inconclusive.

SMILES	aSyn yeast inh	Abeta rescue	TDP-43 yeast inh	LDHA inh	IDH1 R132H inh	FUS suppressor
CSc1ccc(C2=CC(=O)C[C@H](c3ccc4c(c3)OCO4)C2)cc1	0.5%	i	-9.0%	-1.3	20.1%	i
Cc1ccc(S(=O)(=O)N2C[C@H]3[C@H]4C(=O)N(Cc5ccccc5)C(=O)[C@H]4CC(=O)[C@H]3[C@@H]2c2ccccc2F)cc1	2.1%	i	23.3%	-7.2	x	17.8µM*
CN1/C(=C\C(=O)CN2CCN(C(c3ccccc3)c3ccccc3)CC2)C(C)(C)c2ccccc21	x	x	x	10.9	x	x
CC(=O)c1cccc(NC(=O)c2ccc3c(c2)OCO3)c1	2.6%	i	12.6µM*	-1.7	-1.2%	i
C=C1C(=O)[C@]23C[C@H]1CCC2[C@]1(C)C(=O)CC[C@@](C)(C(=O)O)C1C[C@@H]3O (some centres not stated)	15.8µM*	i	12.6µM*	-10.8	x	i
O=C(CN1CCCC1)N/N=C/c1c(O)ccc2ccccc12	1.2%	i	-11.4%	11.4	6.2%	i
Cc1nc2c(OCCC3CCCCC3)cccn2c1N(C)C(=O)CCC1CCCC1	-50.3%	i	35.5µM*	2.8	x	i
COc1ccc(/C=N/NC(=O)c2ccn[nH]2)cc1COc1ccc(F)cc1	11.5%	i	u	1.6	0.9%	i
Cc1ccc2c(=O)cc(C(=O)N(Cc3ccccc3)Cc3ccco3)oc2c1C	x	x	x	0.1	x	x
CC1CCc2nn(CC(=O)NCCC3=CCCCC3)cc2C1 (configuration not stated)	-1.7%	u	17.8µM*	4.2	5.6%	i
CS(=O)(=O)Nc1ccccc1C(=O)OCC(=O)N1CCC(c2ccccc2)=N1	-10.2%	i	25.1µM*	-5.0	19.0%	u
CCC(=O)NC(c1ccco1)c1cc(Cl)c2cccnc2c1O (configuration not stated)	11.2µM*	i	17.3%	9.0	-2.3%	i
Cc1c(NC(=S)NC(=O)C(C)(C)C)cccc1[N+](=O)[O-]	1.1%	i	14.1µM*	-5.6	4.3%	i
COC(=O)CCCn1c(C)cc(C(=O)CCl)c1C	-34.7%	i	20µM*	-1.2	3.8%	i
Cc1nn(-c2nc3c(c(=O)n(Cc4cccc(Cl)c4)c(=O)n3C)n2C(C)C)c(C)c1C	x	x	x	1.4	x	x
COc1ccc(CN(C(=O)c2cc(=O)[nH]c3ccc(S(=O)(=O)N4CCOCC4)cc23)C2CC2)cc1	x	x	x	6.2	x	x
O=C(Cc1csc(-c2cccs2)n1)NCc1ccc(F)cc1	x	x	x	3.1	x	x
COc1ccccc1Nc1nc(-c2cccc([N+](=O)[O-])c2)cs1	-20.1%	i	22.4µM*	1.2	-2.7%	i
Cc1ccc(-c2cc(C(=O)Nc3cc(F)ccc3F)c3ccccc3n2)o1	x	x	x	-6.7	x	x
CCC(C)[C@@H](NC(=O)OC(C)(C)C)c1nnc(S(=O)(=O)Cc2cccc(C)c2)o1 (some centres not stated)	6.9%	i	7.94µM*	-5.1	0.8%	i
CN=C(Nc1cccc(Cl)c1)SC1CC(=O)N(c2ccc(OC)cc2)C1=O (configuration not stated)	u	8.91µM*	29.3%[9.22 µM]	-2.8	-0.2%	i
Clc1ccccc1C1=CC(c2ccco2)n2ncnc2N1 (configuration not stated)	-3.3%	i	14.1µM*	0.1	3.8%	i
CCOC(=O)Cn1c(CN(Cc2ccccc2)Cc2ccccc2)nc2c1c(=O)n(C)c(=O)n2C	1.5%	i	22.4µM*	2.7	2.6%	u
Cc1ccc(CNC(=O)c2cccc(-c3ccc(S(=O)(=O)N4CCCCC4)cc3)c2)cc1	x	x	x	-7.3	x	x
O=C(Nc1nc(-c2ccc(F)c(F)c2)cs1)C1=COCCO1	0.2%	i	3.98µM*	-2.5	-8.1%	i
SMILES	aSyn yeast inh	Abeta rescue	TDP-43 yeast inh	LDHA inh	IDH1 R132H inh	FUS suppressor
O=c1oc2cc(OCc3nn[nH]n3)ccc2cc1-c1ccc2ccccc2c1	x	x	x	0.7	x	x
Cc1cccc(CN2CCC(CNC(=O)Nc3cn(CC(C)C)c(=O)c4ccccc34)CC2)c1	x	x	x	14.0	x	x
O=S(=O)(Cc1cccc(F)c1)Cc1csc(-c2ccccc2)n1	x	x	x	-0.6	x	x
NS(=O)(=O)CC(=O)O	x	x	x	3.2	x	x
CCOc1ccc(N=Nc2ccc(O)c3ncccc23)cc1	12.6µM*	u	u	1.4	0.0%	i
CC(C)CCN1C(=O)c2ccc(C(=O)OCC(=O)N(C)C3CCS(=O)(=O)C3)cc2C1=O (configuration not stated)	-0.1%	i	2.6%	0.2	1.1%	i
O=C(COc1ccccc1Cl)Nc1ccc(N2CCN(C(=O)c3ccccc3)CC2)cc1	0.1%	i	22.4µM*	-2.4	8.1%	i
Cc1ccc2[nH]cc(C(c3ccccc3)c3cccs3)c2c1 (configuration not stated)	x	i	8.91µM*	2.2	10.7%	i
COc1ccc([C@H]2CC(=O)C=C(c3ccc(SC)cc3)C2)cc1OC	0.8%	i	0.0%	-1.3	6.3%	i
Cc1nnc(NC(=O)Cc2ccc(OCc3c(C)noc3C)cc2)s1	-2.3%	i	-5.6%	-5.3	2.1%	14.1µM*
Cc1ccc(NC(=S)NCc2ccccc2)cc1C	11.6%	i	12.6µM*	1.3	3.6%	i
O=C(CCS(=O)(=O)c1ccc2c(c1)OCCO2)Nc1cccc(F)c1	x	x	x	1.0	x	x
N#Cc1c(NC(=O)CCn2nnc(-c3cccc(Cl)c3)n2)sc2c1CCCC2	x	x	x	2.7	x	x
CC1CCc2c(C(=O)Nc3ccc(N4CCOCC4)cc3)csc2C1 (configuration not stated)	6.5%	i	7.08µM*	-1.1	0.2%	i
O=[N+]([O-])c1ccc(Nc2ccccc2F)nc1	-0.7%	i	17.8µM*	-0.3	5.0%	i
COc1ccccc1N1CCN(C(=O)c2cc3c(s2)-c2ccccc2OC3)CC1	2.9%	i	11.2µM*!	-2.9	-5.2%	u
